Molecular target: FANCG
Test: pooled miR-30 sensor sort-seq; sequence = guide strand
Settings: shRNA
Also: reference of the scale not given here.

Row | Sequence | sensor-assay potency score (higher = more potent)
1 | AGTAAGTGTCTCGATTACCTGG | -1.17
2 | TCTCTGTGGATTTCCCATCTTA | -0.461
3 | ATGAAGGCTGCTTAGTGCCTTG | -0.886
4 | TACACCTGGACCAACACAGGCC | 0.254
5 | TTCTACCTCAATGAGAAACTGC | -0.153
6 | TGTGTCTCCAGCACTCTCTCTA | 0.116
7 | TAAGTGTCTCGATTACCTGGGC | -0.142
8 | TTGGGTAGCAGAGATGATGTGC | 0.442
9 | TAGCAGCTCCAGACTCTCCAGC | -0.96
10 | TATAGGAATGGTCACATTCCTA | -1.18
11 | TTTTCTGGCATCTTCCCACAGC | -0.807
12 | ATAGCTTTCTAGGTACAGGGGG | 0.363
13 | TGCTGTGTACACCTGGACCAAC | -1.61
14 | TTGCAGACTATGGAGGAGCCCT | -1.08
15 | TAAATTCACTAATTGCCACTTT | 0.314
16 | TACCTCAATGAGAAACTGCGGG | -0.383
17 | AAGTACAACAGTGCTCTCTGTG | 0.113
18 | ATAGAGTCAAGGCATCTTGGGC | -0.699
19 | TAGCTTTCTAGGTACAGGGGGA | -0.426

Molecular target: FANCL
Test: as above
Settings: shRNA

Row | Sequence | sensor-assay potency score (higher = more potent)
20 | TTATGGAAACATTATTACCTAA | -1.18
21 | TTACCTAATGCAATTCTGCGTG | -0.355
22 | TAATCTTGCATTCTTCAGTTGT | 0.333
23 | TTAGTGAAGAGACAAACGCAGA | -1.17
24 | TAGATCAGGAGAGTGCTGCATT | -0.0519
25 | TTCTCTGTTGTACTATTCGATG | -1.72
26 | TAAAACTCTGTCTACTAGTTAG | -1.39
27 | TTCTGCAGGATACTTTGCCTTC | -0.558
28 | TACAATATGGACATTCACCAAA | -0.784
29 | TAATAATCTTGCATTCTTCAGT | -0.383
30 | TTAGTGATTCTATTGCTGCCAA | 0.323
31 | TAAGGTGGAAGTCTCTTCCCTG | 0.0592

Molecular target: FASN
Test: as above
Settings: shRNA

Row | Sequence | sensor-assay potency score (higher = more potent)
32 | TAGAGGTGCTGAGCCAGCGGGC | -1.55
33 | TAGCCCACGAGTGTCTCGGGGT | -0.532
34 | TTCTCTGACACCTCGAAGGCAC | -0.474
35 | TTGTACTCGGCGGAGGACGTGC | -0.733
36 | TTCAGGAAGATAGCCATGCCGA | -1.28
37 | TCGAAGAAGAAGGAGAGCCGGT | 0.123
38 | TACTTTCCCGTCGCATACCTGG | -1.06
39 | TTGGAGAGCAGCACACACCGGA | -0.273
40 | TTGAGCTCCTGCAGCAGTGGGG | -0.482
